DAGLB inh: blocks human DAGLB lipase activity | Q8NCG7 | HEK293T DAGLB membrane lysate, EnzChek fluorogenic substrate | inhibition, % at 5.17 µM | 340,000 tested, 0.059% active | AID 504411; in the data active = inhibition above about 34%
iPSC survival up: enhancers of human iPSC single-cell survival. 360,000 tested, 0.044% active. survival enhancement, % at 20 µM. hiPSC single-cell survival, ATPlite luminescence; 100% = ROCK inhibitor wells, 0% = DMSO; in the data active = survival enhancement above about 18%;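 also: cells exposed to compounds for 16 hours before the ATP read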
LANA-H2A inh: blocks KSHV LANA binding to histone H2A/H2B. Q9QR71. cell-free LANA-H2A/H2B peptide, fluorescence polarization. 320,000 tested, 0.6% active. inhibition, % (concentration not given with the values); in the data active = inhibition mostly above about 10%, no sharp cut-off; inactive = mostly below about 6.7%
HDAC3 inhib: blocks human histone deacetylase 3 | recombinant HDAC3, fluorogenic peptide/trypsin coupled, fluorescence | inhibition, % at 8.3 µM | 320,000 tested, 0.15% active | AID 2718; in the data active = inhibition above about 26%, passing the limit was not always enough; inconclusive = no clear call, values can overlap the other calls
Each line names hits and unclear results; the compound was inactive in the other large screens; ! = not active in a repeat. Only some compounds are listed: those with a hit (about 0.79% of all), similar ones and a draw of the others.

Cc1cc(C)cc(C(=O)n2cnnc2N)c1	HDAC3 inhib inconclusive
CC(=O)Nc1sc(N)nc1-c1ccccc1	none
Nc1ccc(N(CCO)CCO)cc1	none
NC(=O)CC(NC(=O)c1ccccc1)c1ccc(NCCc2cccc(F)c2)c([N+](=O)[O-])c1 (stereo unspecified)	none
Cc1oc2c(cc(NS(=O)(=O)c3ccc(C(C)C)cc3)c3ccccc32)c1C(=O)O	LANA-H2A inh 26.2
CCCOc1ccc(OCCSc2nnc(N)s2)cc1	none (no result: iPSC survival up)
COc1ccc(COC(=O)CNC(=O)C2CCCCC2)cc1F	none
O=C(Nc1ccc2c(c1)OCCO2)c1ccccc1F	none
O=C(Nc1ccncc1)c1ccccc1F	iPSC survival up 24
CCC(C(=O)O)P(=O)(c1ccc(Cl)cc1)c1ccc(Cl)cc1 (stereo unspecified)	LANA-H2A inh 13.5
COc1ccc(-c2cc(C(=O)N3CCOCC3)c3cc(C)ccc3n2)cc1	LANA-H2A inh 18.5
CCCCCCn1c(=O)[nH]c2nc3cc(N)ccc3nc2c1=O	LANA-H2A inh 42 (no result: DAGLB inh, iPSC survival up)
COc1ccccc1N1C(=O)CC(Sc2n[nH]c(-c3cccc(C)c3)n2)C1=O (stereo unspecified)	none
N#Cc1c(NC(=O)C2CC(Cl)=CCC2C(=O)O)sc2c1CCCC2 (stereo unspecified)	none
CCOCCCNc1nc2nc3ccc(C)cn3c(=O)c2cc1C(=O)NCC1CCCO1 (stereo unspecified)	none
COc1cc(NC(=O)Cc2ccc(S(=O)(=O)N3CCOCC3)s2)c(OC)cc1Cl	none
COC(=O)CSc1nnc(CNC(=O)c2cccs2)n1-c1cccc(C)c1	none (no result: LANA-H2A inh, HDAC3 inhib)
CCCC(C)c1nnc(NC(=O)CS(=O)(=O)Cc2ccccc2)s1 (stereo unspecified)	LANA-H2A inh 30
O=C(Nc1cccc(-n2cnnn2)c1)C1CCCN(Cc2cccc(C(F)(F)F)c2)C1 (stereo unspecified)	LANA-H2A inh 13.1
COc1ccccc1/C=C/C(=O)OCC(=O)c1cc(C)n(C)c1C	LANA-H2A inh active
Cc1[nH]c(-c2ccco2)nc1C(=O)O	LANA-H2A inh 15
COc1ccccc1C(C[N+](=O)[O-])c1c(N)n(C)c(=O)n(C)c1=O (stereo unspecified)	none (no result: DAGLB inh)
Cc1ccn2c(=O)nc(SCc3cccc(C(F)(F)F)c3)nc2c1	none
C=CCn1c(SCc2ccccc2F)nc2cc(C(=O)O)ccc2c1=O	none
COc1ccc(N2C(=O)CC(Sc3nccc(C)n3)C2=O)c(OC)c1 (stereo unspecified)	iPSC survival up 28 (no result: LANA-H2A inh, HDAC3 inhib)
CC1(C(=O)NS(=O)(=O)c2ccc(C#N)cc2)CCN1C(=O)c1cccc2ccccc12 (stereo unspecified)	none (no result: DAGLB inh, LANA-H2A inh, HDAC3 inhib)
CCCC(=O)Nc1nn(CCC)c2nc3ccccc3cc12	LANA-H2A inh 15
COc1ccc(C(=O)CSc2cc(C)[nH]c(=O)n2)cc1	HDAC3 inhib 61
CC1CCN(S(=O)(=O)c2ccc(NC(=O)Cc3ccc(S(=O)(=O)N4CCOCC4)s3)cc2)CC1	LANA-H2A inh active
CCCCn1nc(C(=O)Nc2cc(C(F)(F)F)ccc2N2CCOCC2)ccc1=O	none
Nc1ccc(-c2c3ccc(=O)cc-3oc3cc(O)ccc23)c(C(=O)O)c1	LANA-H2A inh 65, HDAC3 inhib inconclusive
COc1ccc(-c2cc(=O)c3ccc(O)cc3o2)cc1OC	none (no result: DAGLB inh, LANA-H2A inh, HDAC3 inhib)
Cc1cc(C)c(N2CCN(S(=O)(=O)N3CCCCCC3)CC2)c(C)c1	none
O=C(NCCc1ccccc1)C1CCN(c2nc3ccccc3o2)CC1	LANA-H2A inh 14
COc1ccc(S(=O)(=O)N2CCCCC2)cc1NC(=O)Cc1cccs1	none
C=CCOc1ccc(C(c2c(C(=O)O)[nH]c3ccccc23)c2c(C(=O)O)[nH]c3ccccc23)cc1	none
NS(=O)(=O)c1ccc(N=Nc2ccc(O)c3ncccc23)cc1	none
Cc1ccc(C(=O)NCC(=O)N2CCN(c3ncccn3)CC2)s1	LANA-H2A inh 18
Cc1ccccc1-n1c(SCC(=O)N2CCOCC2)nc(O)c(Cc2ccccc2)c1=O	none
C/C(=N\Nc1nncc2ccccc12)c1ccc(O)cc1	LANA-H2A inh 12.2
CCN(CC)CCNC(=O)c1ccc(NC(=O)C2CC(=O)N(c3ccc4c(c3)OCCO4)C2)cc1 (stereo unspecified)	LANA-H2A inh 61.2
O=C1Nc2ccccc2Nc2ncccc21	LANA-H2A inh 15
CCOC(=O)NC1(C(F)(F)F)N=C(c2ccccc2)NC1=O (stereo unspecified)	LANA-H2A inh 14
Cc1cc(NC(=O)CSc2nc3cc(C)c(C)cc3cc2C)no1	none
CCCCCCc1cc2cc(-c3nnc(-c4ccccc4OC)o3)c(=O)oc2cc1O	LANA-H2A inh 10
COc1ccc(-c2cc(C(=O)N3CCCCCC3)c3cc(C)ccc3n2)cc1	none
O=C(NCc1cccnc1)c1cc(C2CCCCN2S(=O)(=O)c2ccc(F)cc2F)on1 (stereo unspecified)	none (no result: DAGLB inh, LANA-H2A inh, HDAC3 inhib)
O=C(Cc1cccs1)Nc1cc(S(=O)(=O)N2CCCCC2)ccc1Cl	LANA-H2A inh 82
COc1ccc(C)c2sc(NC(=O)CCS(=O)(=O)c3ccccc3)nc12	LANA-H2A inh 103
Cc1cc(C#Cc2c(-c3ccccc3)n(C)c3ccccc23)ccc1F	none
CC(C)N(C)CCOC(=O)/C=C/c1ccccc1	LANA-H2A inh active
CCCCN(C(=O)c1ccc(C)o1)c1c(N)n(CC(C)C)c(=O)[nH]c1=O	none
Cc1ccccc1N(C(=O)CCC(=O)Nc1ccccn1)C(C(=O)NC(C)C)c1ccc(F)cc1 (stereo unspecified)	none
Oc1ccc(N=Nc2c(O)ccc3ccccc23)cc1	DAGLB inh 49
O=c1cc(-c2ccccc2Cl)oc2cccc(O)c12	none
CN/C(=C/[N+](=O)[O-])NCCSCc1ccc(CN(C)C)o1	LANA-H2A inh 16!
COc1cc([N+](=O)[O-])ccc1N1C(=O)CC(Sc2nccc(C)n2)C1=O (stereo unspecified)	LANA-H2A inh 15
O=C(CNC(=O)C(c1ccccc1)c1ccccc1)N/N=C/c1ccc(O)cc1O	none
CCC(=O)NC(c1cccs1)c1cc([N+](=O)[O-])c2cccnc2c1O (stereo unspecified)	none
CN1CCN(C(=O)c2ccc(CNS(=O)(=O)c3cccc(Cl)c3)cc2)CC1	none
COc1ccc2ccccc2c1/C=N/NC(=O)c1sc(N)c(C#N)c1C	LANA-H2A inh active
C/C(=N\Nc1nncc2ccccc12)c1ccc(C(C)(C)C)cc1	none
CC(C)n1c(O)c(/C=C2\C=NN=C2c2ccccc2)sc1=S	LANA-H2A inh 12.3
COC(=O)[C@@]1(Sc2ccc(C)cc2)CC(=O)N(C(=O)/C=C/c2ccccc2)[C@@H]1c1ccccc1	none (no result: DAGLB inh, LANA-H2A inh, HDAC3 inhib)
CC[N+](C)(C)c1cccc(O)c1	LANA-H2A inh 20!
O=C1c2ccccc2C(=O)C1(O)O	LANA-H2A inh 30.5 (no result: DAGLB inh, iPSC survival up)
CCOC(=O)C1(Cc2ccccc2)CCN(Cc2cnc(N3CCOCC3)s2)CC1	LANA-H2A inh 53
Cc1cccc(C(=O)n2cnnc2N)c1	HDAC3 inhib 44
CCOc1ccc(S(=O)(=O)NCCC(=O)NCC2(N3CCCCC3)CCCCC2)cc1	LANA-H2A inh 167.6
Cn1cccc1/C=N/n1c(-c2ccc(C(C)(C)C)cc2)n[nH]c1=S	HDAC3 inhib 28.6
CCOc1cc(C2C3=C(CCCC3=O)Nc3nc(C(=O)OC)nn32)ccc1OC (stereo unspecified)	LANA-H2A inh 19.6

Bioassay records as filed in PubChem BioAssay.
